Sampled rows, rich in hits. Any-hit rate of the full collection: about 2.4%.
D2 ag-1 = activates the human D2 dopamine receptor; actives 0.084% (n = 360,000); P14416; activation, % (no concentration beside the values); DiscoveRx PathHunter D2 beta-arrestin, luminescence, 90 min; 100% = 57 uM dopamine signal; AID 624465; in the data active means activation above about 40%; inconclusive means between about 15% and that limit
Target sequence (P14416 whole entry, looked up): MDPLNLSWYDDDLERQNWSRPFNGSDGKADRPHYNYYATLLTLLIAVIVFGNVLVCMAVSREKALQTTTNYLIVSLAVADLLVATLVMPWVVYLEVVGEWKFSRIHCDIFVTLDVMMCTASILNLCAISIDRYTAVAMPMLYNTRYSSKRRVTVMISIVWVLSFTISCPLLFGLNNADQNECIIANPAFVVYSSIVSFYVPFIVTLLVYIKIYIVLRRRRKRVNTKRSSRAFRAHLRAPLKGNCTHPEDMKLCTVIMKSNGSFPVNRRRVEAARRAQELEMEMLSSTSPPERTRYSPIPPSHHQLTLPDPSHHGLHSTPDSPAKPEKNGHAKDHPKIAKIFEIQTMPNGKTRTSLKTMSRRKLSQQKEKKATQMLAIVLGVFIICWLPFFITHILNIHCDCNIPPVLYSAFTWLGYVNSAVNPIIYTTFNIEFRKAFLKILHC
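DiscoveRx PathHunter D2 beta-arrestin cells (2,100/well) attached overnight, then compound-stimulated 90 min at 37 C in HBSS/10 mM HEPES/0.1% Tween-20 buffer; beta-galactosidase complementation read by luminescence after 1 h at ambient temperature. Dopamine 57 uM final (EC100) as control.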
D2 antag = antagonizes the human D2 dopamine receptor; P14416; HEK293 TREx D2 cells, calcium flux, dopamine EC80; inhibition, % at 10 µM; actives 2% (n = 340,000); AID 485344; in the data active means inhibition above about 30%; inactive means below that, where a call was filed; further: 0% is about no effect
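Overnight-induced (tetracycline, 30 C) HEK293 T-REx cells carrying force-coupled D2 receive a no-wash calcium dye, then compound, then EC80 dopamine at 180 s; signals are read kinetically throughout.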
D2 ag-2 = D2 dopamine receptor (human) agonism | P14416 | HEK293 T-REx D2 cells, calcium flux agonist mode | activation, % at 2 µM | actives 0.53% (n = 340,000) | AID 485358;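 active means activation over 3 SD above normal in the single-dose calcium agonist read, cut at about 30% in these data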; further: 0% is about no effect
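Agonism is scored from calcium flux in a force-coupled, inducible HEK293 cell line expressing D2, read kinetically for 180 s after compound addition against dopamine controls.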
D2 PAM-1 = positive allosteric modulators of human D2 dopamine receptor. P14416. DiscoveRx D2 beta-arrestin cells, luminescence, 90 min; 100% = 57 uM dopamine signal. potentiation, % (test concentration not listed). actives 0.23% (n = 360,000); in the data active means potentiation above about 50%; inconclusive means mostly about 30% to 49%
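PathHunter D2 cells, attached overnight at 37 deg C, received compound in DMSO plus dopamine at EC20 (50 nM final) for 90 min at 37 deg C. Beta-arrestin recruitment was read as luminescence after 1 h with detection reagent at ambient temperature.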
D2 PAM-2 = positively modulates the human D2 dopamine receptor allosterically; P14416; AID 485347; potentiation, % at 10 µM; HEK293 T-REx D2, calcium flux, EC20 dopamine potentiation; actives 0.34% (n = 340,000);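 active means potentiation over 3 SD above the plate norm, cut at about 30% in these data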; further: 0% is about no effect
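Cells plated with tetracycline inducer and held overnight at 30 C; calcium dye loaded 30–90 min at room temperature; baseline taken, compound added and read 180 s; EC20 dopamine then added and read 180 s.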
D3 ag = activates human D3 dopamine receptor beta-arrestin recruitment | DiscoveRx D3 beta-arrestin cells, luminescence, 90 min | Potency, µM (highest dose often 76.9 µM), for inactives: at the highest dose activation, actives largely listed as activators | actives 4% (n = 2,300) | shares compounds with D2 ag-2;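 further: potency means the concentration at half of the fitted maximal effect; 100% = dopamine control response; nearly all actives have a fitted effect of over 70% in size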
D2 ag-3 = D2 receptor agonism, beta-arrestin counterscreen; shares compounds with D2 ag-2; DiscoveRx PathHunter D2 beta-arrestin, luminescence, 90 min; response scale: percent relative to full dopamine signal; Potency, µM (series often up to 76.9 µM), for the others: at the highest dose activation, hits mostly activators; actives 5.9% (n = 2,300); further: potency means the concentration at half of the fitted maximal effect; % of control where 0% means no effect; nearly all actives have a fitted effect of over 70% in size
Active calls of the source: *; ? = inconclusive; nt = no result given. Unless noted, the call rests on the fitted dose curve; in most records, active means well fitted activation curve with a large enough effect; inconclusive means small, poorly fitted or top-dose-only effect; inactive means flat fitted curve, though single readings scatter.

SMILES	D2 ag-1	D2 antag	D2 ag-2	D2 PAM-1	D2 PAM-2	D3 ag	D2 ag-3
CCc1ccccc1NC(=O)CCCN1C(=O)c2cccnc2C1=O	0	-14	41*	-6	-16	-6%	-4%
CC(=O)Nc1ccc(S(=O)(=O)Nc2cccc(-c3ccc(N4CCC(C)CC4)nn3)c2)cc1	nt	nt	1	nt	-5	nt	nt
Nc1nc(N)nc(-c2ccc(Cl)c(Cl)c2)n1	-1	-9	2	-3	-6	-1%	-4%
COc1cc2c(C#CCCO)c(-c3ccsc3)oc(=O)c2cc1OC	3	nt	nt	4	nt	nt	nt
O=C(CN1CCN(c2ccccn2)CC1)N1CC(O)CO1 (configuration not stated)	7	12	29	0	-13	21%	6%
O=C(COC(=O)CSc1nnc(-c2ccc(Cl)cc2)o1)Nc1cc(Cl)ccc1Cl	-3	5	0	-15	-5	nt	nt
Cc1ccc(S(=O)(=O)NCCC(=O)Nc2ccc(C)cc2C(=O)c2ccccc2)cc1	-6	18	-1	-1	-7	-4%	-5%
COc1ccc(Cl)c2c1[nH]c1nc(SCc3cccnc3)nnc12	-5	17	2	-6	-7	nt	nt
Cc1cc2cc(CN(Cc3ccc4c(c3)OCO4)Cc3nnnn3C3CCCC3)c(=O)[nH]c2cc1C	-2	-15	0	-7	-3	nt	nt
CC(=O)Nc1cc(C(=O)Nc2ccc3c(c2)N(C)C(=O)c2ccccc2S3)ccc1C	nt	nt	nt	nt	4	nt	nt
c1ccc(OCCN2CCOCC2)cc1	0	13	38*	-2	3	-1%	5%
COc1cccc(NC(=O)CN(C)C(=O)CCC(=O)c2cc(C)sc2C)c1	2	-20	-1	-10	9	-4%	-2%
CCN(c1cc(C)cc(C)c1)S(=O)(=O)c1nnc(NC(=O)c2cccc(F)c2)s1	nt	nt	1	nt	-11	nt	nt
O=C(NCC(c1ccco1)N1CCN(c2ccccc2)CC1)C(=O)NC1CC1 (configuration not stated)	13	20	13	?	1	?	?
CCc1ccc(CNCc2c(C(=O)O)n(Cc3ccc(C)cc3)c3cc(C)ccc23)cc1	nt	nt	1	nt	-1	nt	nt
CCCc1nn2c(=O)cc(COC(=O)c3ccccc3NC(=O)c3ccc(Cl)cc3)nc2s1	nt	nt	1	nt	4	nt	nt
O=C(c1ccc(OCC2CCCO2)cc1)N1CCN(S(=O)(=O)c2cccc(F)c2)CC1 (configuration not stated)	-3	12	0	14	2	-2%	2%
COc1ccc(S(=O)(=O)N2CCC(N3CCN(c4ccccc4OC)CC3)CC2)cc1	1	-15	37*	-13	-20	-8%	7%
Cc1ccccc1NC1=C(C(=O)c2ccccc2)N(C)S(=O)(=O)c2ccccc21	-2	3	1	-20	-9	nt	nt
O=[N+]([O-])c1ccc(OCC(O)CN2CCN(c3ccccc3F)CC2)cc1 (configuration not stated)	?	91*	79*	-15	-26	?	?
Cc1c(C(=O)N2CCN(c3ccccc3)CC2)oc2c(Cl)cccc12	1	13	-1	-10	7	-6%	-3%
O=C(NCCCN1CCN(c2cccc(Cl)c2)CC1)c1cnn(-c2ccc(F)cc2)c1-n1cccc1	nt	nt	-1	nt	-5	nt	nt
O=S(=O)(c1ccc(OCC(O)CN2CCN(c3ccccc3O)CC2)cc1)N1CCOCC1 (configuration not stated)	?	69*	71*	1	-24	?	28µM*
Cc1ccc(-n2nc(C(=O)Nc3cccc(C#N)c3)c3c4ccccc4n(C)c3c2=O)cc1	nt	nt	0	nt	11	nt	nt

Screens: PubChem BioAssay, National Center for Advancing Translational Sciences (NCATS)
